Bioassay records as filed in PubChem.
TRPV1 ag = activates the human vanilloid receptor TRPV1. TRPV1-expressing cells, Fluo-8 calcium influx, agonist mode. Q8NER1. hit rate 0.19% among 320,000. activation, % at 8.33 µM. AID 540275; in the data active means activation above about 80%; inconclusive means between about 30% and that limit; further: 0% is about no effect
Target sequence (Q8NER1 whole entry, looked up): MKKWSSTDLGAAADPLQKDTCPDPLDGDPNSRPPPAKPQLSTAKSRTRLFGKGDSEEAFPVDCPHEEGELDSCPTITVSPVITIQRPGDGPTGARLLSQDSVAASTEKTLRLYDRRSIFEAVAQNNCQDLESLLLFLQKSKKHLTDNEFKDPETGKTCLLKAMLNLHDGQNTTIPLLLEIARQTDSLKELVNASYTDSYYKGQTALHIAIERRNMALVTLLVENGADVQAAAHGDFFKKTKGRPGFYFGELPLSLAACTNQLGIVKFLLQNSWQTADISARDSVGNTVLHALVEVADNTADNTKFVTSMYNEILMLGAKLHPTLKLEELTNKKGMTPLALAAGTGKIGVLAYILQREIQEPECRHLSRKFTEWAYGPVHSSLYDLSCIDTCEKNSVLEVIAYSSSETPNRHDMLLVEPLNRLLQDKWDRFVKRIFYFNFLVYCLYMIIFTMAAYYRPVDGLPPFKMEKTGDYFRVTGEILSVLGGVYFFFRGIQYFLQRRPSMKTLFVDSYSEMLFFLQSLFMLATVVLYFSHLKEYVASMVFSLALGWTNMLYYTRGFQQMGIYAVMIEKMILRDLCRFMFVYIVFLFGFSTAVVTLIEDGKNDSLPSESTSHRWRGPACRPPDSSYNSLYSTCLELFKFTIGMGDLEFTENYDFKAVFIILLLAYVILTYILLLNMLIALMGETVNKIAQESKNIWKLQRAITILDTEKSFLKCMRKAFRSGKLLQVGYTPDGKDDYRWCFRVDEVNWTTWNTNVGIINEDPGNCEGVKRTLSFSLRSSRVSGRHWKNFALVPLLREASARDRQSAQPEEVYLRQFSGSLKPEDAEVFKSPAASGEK
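Fluo-8 calcium influx in TRPV1-expressing cells, kinetic read (ex 480/em 520 nm). Compound added and read 3 min for agonist activity, followed by capsaicin at EC20 final and 2 min further read for enhancement.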
hERG WT inh = KCNH2 (human, wildtype) channel inhibition; Q12809; U2OS, BacMam KCNH2, thallium flux FluxOr; active compounds read low; activity change, % at 1.84 µM; hit rate 0.37% among 340,000;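 active means maximum activity change below -70%; inconclusive means maximum activity change between -70% and -50%; inactive means maximum activity change above -50%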; further: on the % scale 0 is the no-effect control and ±100 the full control effect
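U2OS cells were transduced with wild-type KCNH2 virus (2.03 x 10^8 / mL) for 4 h at room temperature, then cultured overnight at 37 C. Thallium flux was read with FluxOr dye. Rate constants were normalized to DMSO controls.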
KCNH2 3.1 block = KCNH2 3.1 (human) potassium channel inhibition. U2OS KCNH2 3.1, thallium flux FluxOr; active compounds read low. activity change, % (tested at about 1.8 µM). hit rate 0.95% among 340,000. AID 720553;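 active means maximum activity change below -70%; inconclusive means maximum activity change from -70% to -50%; inactive means maximum activity change above -50%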;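 further: thallium influx rate constant from kinetic fluorescence after stimulation buffer; on the % scale 0 is the no-effect control and ±100 the full control effect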
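FluxOr-based Tl+ influx in U2OS cells transduced with KCNH2 3.1 virus; rate constants normalized to DMSO controls.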
TRPV1 PAM = potentiators of human vanilloid receptor 1 (TRPV1). potentiation, % at 8.33 µM. hit rate 0.02% among 320,000. Q8NER1. TRPV1-expressing cells, Fluo-8 calcium influx, capsaicin EC20 potentiation; in the data active means potentiation above about 80%; inconclusive means between about 30% and that limit; further: 0% is about no effect
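Cells expressing TRPV1 were dye-loaded with Fluo-8 and read kinetically: 10 s baseline, 3 min after compound (agonist portion), then 2 min after EC20 capsaicin (allosteric enhancer portion). Calcium-bound dye fluorescence at 480/520 nm.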
Numbers without * were called inactive; u = inconclusive; x = not tested or not shown. Most compounds without a hit are left out; they make up all but 1.3% or so of the library.

SMILES	TRPV1 ag	hERG WT inh	KCNH2 3.1 block	TRPV1 PAM
COc1cc(OC)c2c(-c3ccccc3)cc(=O)oc2c1C(CCN1CCCC1)c1ccc2c(c1)OCO2 (stereo unspecified)	1.7	-81.8*	17.2	u
CCC(=O)Nc1cccc(-c2nnc(SCC(=O)c3ccccc3)n2C)c1	11.7	-0.1	-91.2*	-4.7
O=C(c1ccc(-c2ccc([N+](=O)[O-])cc2)o1)N1CCCCC1	2.1	4.6	6.3	3.4
Cc1ccc(C)c(OCCCCN2CCNCC2)c1C	4.7	-1.1	-88.1*	8.4
COc1cc(NC(=O)CN2CCCCCC2)cc(OC)c1	12.7	-2.1	-9.9	-3.8
Cc1ccc(S(=O)(=O)NC(C(=O)N2CCN(S(=O)(=O)c3cccc(F)c3)CC2)C(C)C)cc1 (stereo unspecified)	-0.6	-2.3	-17.3	-2.1
COc1c(C)cc(C(=O)C2CCCN(Cc3c(C)n(C)n(-c4ccccc4)c3=O)C2)cc1C (stereo unspecified)	1.7	2.3	u	-2.4
Cc1ccc(C(=O)N/C(=C\c2ccc(-c3cccc([N+](=O)[O-])c3)o2)C(=O)NCCCN2CCOCC2)cc1	-1.9	4.9	-185.9*	1.7
Cc1ccc(C)c(S(=O)(=O)N2CCN(C(C(=O)Nc3ccc(F)cc3)c3ccccc3)CC2)c1 (stereo unspecified)	5.6	5.7	-85.7*	0.3
CN(C)S(=O)(=O)c1cccc(COC(=O)CCNC(=O)c2ccc([N+](=O)[O-])cc2)c1	1.1	-0.4	-2.3	-11.1
NC(=O)CN1CCN(c2nc(-c3ccc(F)cc3)cs2)CC1	-1.4	2.7	3.1	2.6
COc1ccc(/C=C/C(=O)N2CCCc3ccccc32)c(OC)c1	-3.0	-79.0*	8.1	-6.3
CCOC(=O)c1sc2c(c1C)c(=O)n(Cc1ccccc1)c(=O)n2CCN(C)C	6.4	18.7	-109.4*	18.2
CC1CCN(S(=O)(=O)c2ccc(C(=O)NCc3cccnc3)cc2)CC1	6.1	-263.4*	3.1	-19.4
CC(=O)c1ccc(N2C(=NC(=O)C3CCCCC3)SC3CS(=O)(=O)CC32)cc1 (stereo unspecified)	1.7	-0.2	6.6	-5.4
Cc1[nH]c2ccc(C(=O)N3CCN(c4ccccc4Cl)CC3)cc2c1C	10.4	-78.4*	-30.4	5.4
CN(C(=O)C1CCCCC1)C1(C)CCS(=O)(=O)C1 (stereo unspecified)	-2.8	-7.8	6.2	0.4
COc1ccc(N2CC(C(=O)NNC(=O)c3ccc(Br)cc3)CC2=O)c(OC)c1 (stereo unspecified)	1.3	-1.9	3.6	5.5
O=[N+]([O-])c1cccc(-c2ccc(C(=S)N3CCN(c4ccc(F)cc4)CC3)o2)c1	2.4	-1.3	-7.8	22.0
COc1cc(-c2nc(C(=O)NC3CCN(Cc4ccccc4)CC3)cc3c2[nH]c2ccccc23)cc(OC)c1OC	2.3	-21.1	-14.1	12.9
COc1ccc(-c2nc(Cn3c(SCc4ccccc4F)nc4ccncc43)c(C)o2)cc1	u	11.1	-108.9*	-9.3
O=C(CCNC(=O)c1ccccc1)OCN1C(=O)c2ccccc2C1=O	-3.5	-1.4	-73.2*	1.4
COc1ccc(-c2cc(C#N)nc(Cl)n2)cc1	-4.5	-5.8	-80.2*	-8.4
Oc1cccc(/C=N/Nc2nn3cnnc3c3ccccc23)c1	-2.2	14.1	-113.9*	-18.4
O=C1c2cccc3c([N+](=O)[O-])ccc(c23)C(=O)N1O	-1.9	-197.1*	-30.2	-2.4
SMILES	TRPV1 ag	hERG WT inh	KCNH2 3.1 block	TRPV1 PAM
Cc1[nH]c2ccccc2c1/C=C/C(=O)c1ccccc1	27.4	-28.1	-85.5*	-5.3
COc1ccc(C(=O)Oc2cc(C(=S)N3CCOCC3)ccc2OC)cc1	2.6	-140.4*	-160.6*	5.0
CCC(C)NC(=O)c1ccc(C)c(NC(=O)C2=C(C)OCCS2)c1 (stereo unspecified)	15.7	-3.1	-9.6	-10.4
CN(Cc1cccnc1)Cc1cn(Cc2ccccc2)nc1-c1ccc2c(c1)OCO2	2.6	-4.1	2.1	-1.5
Cc1cccc(N(CC(=O)N2CCN(c3ccccc3F)CC2)S(C)(=O)=O)c1	5.7	-1.9	-84.5*	-10.0
C=CCn1c(O)c2ccc(C(=O)N=NC(=O)c3ccc(F)cc3)cc2c1O	-1.0	-1.7	-0.9	u
CN(C)c1ccc(C=c2c3ccccc3n3c2cc(-c2ccc(Cl)cc2)[n+]3C)cc1	x	-207.1*	-190.6*	x
O=C(O)c1cscc1-c1cccc2ccccc12	x	4.3	15.8	x
Cc1ccc(N(CC(=O)NCc2ccco2)C(=O)CNS(=O)(=O)c2ccccc2)c(C)c1	-0.6	-1.2	-12.9	3.8
Cn1nc(CC(=O)Nc2ccc3c(c2)OCCO3)c2ccccc2c1=O	4.1	6.0	-13.3	81.2*
COc1ccccc1NC(=O)COC(=O)C1C2CC3OC(=O)C1C3C2 (stereo unspecified)	-0.3	7.2	-6.1	-6.3
O=C(O)C1=C[C@@H](C2CC2)C[C@@H](OCCCCO)O1	x	-5.0	2.4	x
Cc1cc(C)n(-c2ccc(Cl)c(Cl)c2)n1	4.2	4.0	x	-13.7
O=C(CCC(=O)N1CCN(c2ccccc2)CC1)Nc1nnc(C2CCCCC2)s1	0.6	-5.7	3.6	2.5
COc1ccc([C@H]2C[C@@H](O)[C@H](n3cc(COC(=O)c4ccccc4)nn3)CN2CC2CCCCC2)cc1	x	-0.2	-0.7	x
O=C(COC(=O)c1ccccc1Nc1ccccc1)c1ccccc1	6.4	-269.4*	5.6	21.1
COCCOC(=O)C1=C(C)NC(=S)NC1c1cccs1 (stereo unspecified)	-1.5	1.3	-76.3*	-7.1
Cc1cc(C)n(-c2ccc(NC(=O)C3CCCCN3Cc3cccc4c3OCO4)cc2)n1 (stereo unspecified)	5.4	6.2	-1.3	18.3
Cc1ccc(C(=O)CSc2nc(-c3ccccc3)cc(=O)[nH]2)cc1	-3.6	-91.4*	0.1	18.6
O=C(CCn1c(=O)c2sccc2n(CC(=O)NCc2ccco2)c1=O)NCc1ccccc1	-0.7	-254.0*	3.0	0.8
CC(=O)NC(CC(=O)N1CCCC1)c1ccccc1 (stereo unspecified)	x	5.5	13.1	x
CCCc1cc(=O)[nH]c(SC/C=C/c2ccccc2)n1	x	-14.1	-3.0	x
O=C(NCc1nc2ccccc2[nH]1)C1=C[C@@H](C2CCCCC2)C[C@@H](OCCCCO)O1	0.7	10.1	-74.5*	17.9
CC1NC(=O)c2cc3ccccc3cc2-n2c1nc1ccc(F)cc1c2=O (stereo unspecified)	x	2.4	u	x
CCCCn1cnc2c(SCc3ccc([N+](=O)[O-])cc3)nc(N)nc21	x	14.1	-85.0*	x
COc1ccc(-c2cc(C(=O)Nc3ccc(S(=O)(=O)Nc4onc(C)c4C)cc3)c3ccccc3n2)cc1OC	4.3	42.2	-81.2*	-13.3
Cc1ccc(S(C)(=O)=O)cc1C(=O)OCC(=O)N1CCCC1=O	-3.1	-1.8	-1.9	-1.7
O=C(c1cccnc1)N1CCN(c2ccc([N+](=O)[O-])cc2Cl)CC1	-1.8	8.9	-120.0*	-0.7
O=C(NCCCn1ccnc1)/C(=C\c1ccc(Br)cc1)NC(=O)c1ccccc1	-0.2	-125.5*	-104.3*	22.7
